Screens (PubChem)
Hits are enriched below; roughly 11% of the tested compounds scored in any of these assays.
IMPase cell inh – cell-permeable inhibitors of inositol monophosphatase (IMPase). P97697. CHO-M1 cells, IP1 accumulation, HTRF TR-FRET ratio. inhibition (IP1 accumulation), % at 46.1 µM. 120,000 tested, under 10 active; active = well fitted curve in the direction sought with a large enough effect in the signal ratio, not every such curve was filed as active; inconclusive = small, poorly fitted or top-dose-only effect, or a change in a side signal; inactive = no such curve, though single readings can be large or run the other way; the % refers to the signal ratio;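 also: cells stimulated with carbachol in lithium chloride buffer; higher means more IMPase inhibition seen as more IP1 and lower FRET ratio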
Target sequence (P97697 whole entry, looked up): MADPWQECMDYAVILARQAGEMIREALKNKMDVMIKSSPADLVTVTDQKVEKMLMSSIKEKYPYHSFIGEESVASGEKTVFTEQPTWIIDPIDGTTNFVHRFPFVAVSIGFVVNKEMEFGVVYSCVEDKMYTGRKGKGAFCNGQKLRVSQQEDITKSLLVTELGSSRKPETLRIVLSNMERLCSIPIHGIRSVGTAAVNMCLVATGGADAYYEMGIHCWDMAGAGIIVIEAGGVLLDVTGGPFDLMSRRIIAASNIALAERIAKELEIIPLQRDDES
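Elevated IP1 in lysates lowers TR-FRET signal (665/620 ratio and 620 channel reported). Cells were CHO-M1, given carbachol (50 uM as added) plus 50mM LiCl, pH 7.4, 30 min, 37C; compounds titrated up to 46 uM; AC50 by Hill equation.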
IMPase Li inh – IMPase inhibition in cells with lithium potentiation. AID 1457. CHO-M1 cells, IP1 TR-FRET (IP-One), carbachol + lithium. 210,000 compounds, 0.35% hits. Potency, µM (doses to about 59.4 µM), usual class: inhibitors;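 also: IP1 builds up when IMPase is blocked and the TR-FRET signal falls; nearly all actives have a fitted effect of over 50% in size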
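Steps: plate 2000 CHO-M1 cells per well and culture 16–30 h; add compound and lithium; incubate 30 min, 37C; add d2-IP1 tracer and Eu cryptate anti-IP1 antibody in lysis buffer; read after 10 min at room temperature.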
HPGD block – blocks human HPGD enzyme activity. P15428. purified HPGD, NADH fluorescence kinetic, PGE2 substrate. Potency, µM, actives largely listed as inhibitors. 150,000 compounds, 4.3% hits. AID 894; active = well fitted inhibition curve with a large enough effect, not every such curve was filed as active; inconclusive = small, poorly fitted or top-dose-only effect, or another doubt; inactive = no such curve, though single readings can be large or run the other way
Target sequence (P15428 whole entry, looked up): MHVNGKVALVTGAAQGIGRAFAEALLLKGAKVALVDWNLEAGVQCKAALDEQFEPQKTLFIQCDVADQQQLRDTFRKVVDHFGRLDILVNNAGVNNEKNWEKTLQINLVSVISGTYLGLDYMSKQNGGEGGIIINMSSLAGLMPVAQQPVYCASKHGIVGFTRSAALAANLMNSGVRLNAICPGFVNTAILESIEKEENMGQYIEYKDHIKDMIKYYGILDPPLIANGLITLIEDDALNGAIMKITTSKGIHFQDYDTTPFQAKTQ
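NADH formation kinetics: reaction with 30 uM PGE2 and 1 mM NAD+ (final), 20 nM enzyme, Tris-HCl pH 8 with Tween 20, after 15 min compound preincubation at room temperature. Fluorescence change, last versus first of five reads.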
PNC inhibitor – blocks assembly of the perinucleolar compartment | 140,000 compounds, 3.1% hits | PC3M PTB-GFP, PNC prevalence imaging, 16 h; active compounds read low | activity change (PNC), negative = inhibition, % at 10 µM;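 active = readout at or below -70, meaning at least 70% loss of cells showing the perinucleolar compartment, a nuclear body marking cancer cells; inconclusive = readout between -30 and a set limit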
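Read-out is percentage of cells bearing a perinucleolar compartment, from automated 20x imaging of fixed, Hoechst-stained PC3M PTB-GFP cells. Cells were seeded 4 h, then exposed 16 h to compound (23 nl of library stock) in duplicate plates.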
ALOX12 inhib – inhibitors of human 12-lipoxygenase (ALOX12). Potency, µM (series often up to 57.1 µM), most hits filed as inhibitors. purified 12-hLO, xylenol orange hydroperoxide absorbance. 150,000 compounds, 0.12% hits; also: nearly all actives have a fitted effect of over 55% in size
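150 nM 12hLO, 25 mM Hepes pH 7.0 + 0.01% Triton X-100; cpd preinc 15 min RT; 40 uM arachidonic acid, 30 min RT; Fe-XO 30 min; A573/A405 ratio as read-out.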
ALDH1A1 inh – blocks purified human ALDH1A1 activity | Purified ALDH1A1, NADH fluorescence, propionaldehyde substrate | 220,000 compounds, 7.3% hits | P00352 | Potency, µM (top dose mostly 75.3 µM), usual class: inhibitors; active = well fitted inhibition curve with a large enough effect, not every such curve was filed as active; inconclusive = small, poorly fitted or top-dose-only effect, or another doubt; inactive = no such curve, though single readings can be large or run the other way
Numbers stand for hits; i = inactive; ? = inconclusive; nt = no result given; [ ] = remark or other dose. Unless noted, calls follow the shape of the dose curve; as a rule, active = well fitted curve in the direction sought with a large enough effect; inconclusive = small, poorly fitted or top-dose-only effect, or another doubt; inactive = no such curve, though single readings can be large; an effect the other way counts as inactive or inconclusive.

SMILES	IMPase cell inh	IMPase Li inh	HPGD block	PNC inhibitor	ALOX12 inhib	ALDH1A1 inh
CCn1nnnc1SCC(=O)NCc1ccc2c(c1)OCO2	i	i	i	i	i	i
CCc1c(O)nc(SCC(=O)Nc2ccc(C)cc2)n(C2CCCCC2)c1=O	i	i	i	i	i	20µM
CCOC(=O)C1=C(C)NC(=O)NC1c1ccc(OC(=O)c2ccco2)cc1 (stereo not given)	i	i	i	i	i	i
C#CCCCCCCCCCCCc1ccco1	nt	i	i	nt	i	20µM
OCCC1CN(Cc2ccc3nonc3c2)CCN1Cc1ccsc1 (stereo not given)	nt	i	nt	nt	nt	19µM
CCCCCCCCC#CCC#CCC#CCCCC(=O)O	nt	i	i	nt	i	i
COc1ccccc1CNC(=O)C(NC(=O)c1ccccc1C)C(C)C (stereo not given)	nt	i	nt	nt	nt	i
N#C/C(=C\c1ccccc1[N+](=O)[O-])C(=O)NC1CCCCC1	nt	i	nt	nt	nt	7.08µM
COC(=O)[C@@H]1C[C@@H]2CC[C@@H](O)C[C@@H]2N1Cc1ccc(-c2ccccc2)cc1	nt	i	i	nt	i	i
O=[N+]([O-])c1ccc(C(=S)N2CCN(Cc3ccccc3)CC2)cc1	i[1.84 µM]	i	i	i	i	14.1µM
O=C(NCc1cccc(F)c1)c1noc2c1CCCC2	i	i	20µM	?	i	?
Cc1cc(OCC(=O)NC(C)c2ccccc2)ccc1[N+](=O)[O-] (stereo not given)	nt	i	nt	nt	nt	25µM
O=C1c2ccccc2N2C(=O)c3ccccc3[C@H]2N1c1ccccc1	i	i	i	i	i	i
CCOC(=O)c1c(C)oc2cc(Br)c(O)c(Br)c12	i	i	i	?	i	i
O=C(Nc1nc2ccc(S(=O)(=O)N3CCCC3)cc2s1)c1ccccn1	nt	i	nt	nt	nt	?
Cc1ccc(C(=O)C[n+]2cc(Br)cc(Br)c2)cc1[N+](=O)[O-]	nt	i	i	i	i	16µM
O=C(O)c1cccc(CN2CCCCC2)c1	nt	i	i	nt	i[11.4 µM]	i[13.5 µM]
COc1ccccc1/C=N/NC(=O)c1ccc(NC(=O)c2cccc([N+](=O)[O-])c2)cc1	nt	i	nt	nt	nt	7.9µM
COc1ccc(O)c(C(=O)CC(=O)c2ccccc2C)c1	nt	i	nt	nt	nt	i
c1ccc(CNc2nnnn2-c2ccccc2)cc1	i	i	i	i	i	40µM
COc1ccc(C(=O)C2CCCN(C(=O)c3noc4c3CCCC4)C2)c(C)c1 (stereo not given)	nt	i	nt	nt	nt	5.01µM
CCOC(=O)c1c(C)c(C(=O)NCCOC)c(C)n1CC	i	i	8.9µM	i	i	i
CC(C)(c1cc(Br)c(O)c(Br)c1)c1cc(Br)c(O)c(Br)c1	nt	i	?	nt	i	i
CCOC(=O)CSc1nnc(CNC(=O)c2ccc(S(=O)(=O)N3CCOCC3)cc2)n1C	nt	i	nt	nt	nt	i
COc1ccc(-n2c(N)c(C(=O)NCc3ccco3)sc2=S)cc1	i	i	?	i	i	?
SMILES	IMPase cell inh	IMPase Li inh	HPGD block	PNC inhibitor	ALOX12 inhib	ALDH1A1 inh
C=CCn1c(=O)c2c(nc(-c3ccccc3)n2C)n(C)c1=O	nt	i	nt	nt	nt	?
Cn1c(NCCCO)nc2c1c(=O)n(Cc1cccc(F)c1)c(=O)n2C	i	nt	nt	nt	nt	nt
Cc1ccc2c(c1)NC(c1cccs1)C1=C(CC(C)(C)CC1=O)N2 (stereo not given)	nt	i	nt	nt	nt	i
O=[N+]([O-])c1ccc(N=Nc2ccc(O)cc2O)cc1	i	i	i	i	i	10µM
COc1cccc(OC)c1C(=O)NC(=S)Nc1ccc(S(=O)(=O)Nc2nccs2)cc1	nt	i	nt	nt	nt	i
CCNC(=S)N(Cc1cc2cccc(C)c2[nH]c1=O)C1CCCC1	i	i	i	-119.3	i	?
N#Cc1cccc(-c2cc(NCc3cccnc3)ncn2)c1	nt	i	nt	nt	nt	?
Cc1cc(Cl)ccc1OCc1n[nH]c(=S)n1C1CCCCC1	i	i	5.01µM	i	?	?
Cc1ccc(NC(=O)CN(Cc2ccccc2)S(C)(=O)=O)cc1C	i	i	i	i	i	i
CC(C)(C)c1ccc(C(=O)N2CCC(=O)N(C(COCc3ccccc3)Cc3ccccc3)CC2)cc1 (stereo not given)	nt	i	i	-115	i	?
CCCCCCCCCCCCC1CO1 (stereo not given)	nt	i	i	nt	i	i
O=C(NC(=S)Nc1cccc(Cl)c1N1CCCCC1)c1ccc2c(c1)OCCO2	nt	i	i	i	i	?
CCCSc1ncnc2c1oc1ccccc12	i	?	20µM	i	i	?
CN1CCN(c2cc(-c3ccoc3)ncn2)CC1	nt	i	nt	nt	nt	?
Cc1cc(C)c(C)c(S(=O)(=O)NCc2ccc(C(=O)N3CCCCC3)cc2)c1C	i	i	2µM	i	i	?
Cc1cc(C)nc(SC2=CS(=O)(=O)c3ccccc32)n1	i	i	i	i	i	i
Cc1ccc(N2C(=O)[C@@H]3C(c4ccc(F)cc4)=NO[C@@H]3C2=O)cc1	i	i	i	-95	i	i
O=C(NCc1cccc(C(F)(F)F)c1)c1cccc(S(=O)(=O)NCc2ccccc2)c1	nt	i	i	i	i	i
CC(C)=C1C(=O)NN(c2ccc(C)c(Cl)c2)C1=O	nt	i	16µM	i	i	i
CN(C)C(=O)[C@H]1C[C@@H]1[C@H](NC(=O)OCc1ccccc1)c1ccccc1	nt	i	i	nt	i	i
COc1ccc(NC(=O)CSc2ccc(-c3ccccn3)nn2)cc1OC	i	i	i	i	i	14µM
Clc1ccc(-n2c(SC/C=C/c3ccccc3)nnc2-c2cccnc2)cc1	i	i	i	?	i	?
O=S(=O)(Cc1ccccc1)c1nnnn1-c1ccccc1	nt	i	i	nt	nt	0.45µM
CN(C(=O)CCc1nc(-c2ccccc2F)no1)c1ccc(Cl)cc1	i	nt	nt	nt	nt	nt
C=CCN1C(=O)/C(=C/C=C2/N(CC)c3ccc(S(=O)(=O)N(C)C)cc3N2CC)SC1=S	nt	i	nt	nt	nt	2.82µM
N#Cc1cccc(-c2nccc(NCc3cccnc3)n2)c1	nt	i	nt	nt	nt	?
CC(=O)N1c2ccccc2C(C)CC12CCCCC2 (stereo not given)	i	i	i	-82.6	i	i
CC(NCc1ccc2c(c1)OCO2)C(=O)NC1CCCCC1 (stereo not given)	nt	i	nt	nt	nt	35µM
CCOCCn1cnc2sc(C(=O)Nc3nc(C)c(C(=O)OCC)s3)c(C)c2c1=O	i	i	i	-82	i	i
